Inconclusive results are not listed. Calls of active or inactive are those of the source.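 How the source made its calls, unless noted: active means percent response above a set limit, the screen-wide mean plus 3 SD (cut at about 130% in these data); inactive means the rest.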

A short description of assay [1]: yeast TOR pathway RPL19A-GFP modulators, primary screen, cell-based, S. cerevisiae, multiplex flow cytometry (AID 1862; in the data active means percent of DMSO control GFP below about 86%;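 further: lower values mimic rapamycin by blocking the RPL19A rise seen in DMSO cells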). The following applies: S. cerevisiae RPL19A-GFP strain, flow cytometry fluorescence, 3 h; at 10 µM; stronger effect = lower value.
Assay [2] in a line: modulators of MEP2-GFP levels in yeast, primary screen, S. cerevisiae, multiplex flow cytometry (AID 1867;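 active means GFP response, as percent of the DMSO control, above the screen-wide mean plus 3 SD, about 139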;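 further: median GFP channel fluorescence of barcode-gated MEP2-GFP cells measured by flow cytometry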). The following applies: S. cerevisiae MEP2-GFP strain, 3 h, at 10 µM, stronger effect = higher value, 100% means same as DMSO wells.
Assay [3] is described as follows: modulators of CIT2-GFP expression in yeast, primary screen, S. cerevisiae, GFP fusion, multiplex flow cytometry (AID 1870).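 Further: barcoded CIT2-GFP strain pooled with four other GFP strains with rapamycin as positive control; median GFP fluorescence per well over plate mean of DMSO wells so 100% = DMSO.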 The following applies: 3 h, at 10 µM, stronger effect = higher value.
The nature of assay [4]: modulators of LAP4-GFP expression in yeast, primary screen, S. cerevisiae, multiplex flow cytometry (AID 1873;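 active means GFP signal, as percent of the solvent control, above the screen mean plus 3 SD, about 149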). The note with it: 3 h, at 10 µM, stronger effect = higher value.
Assay [5] is described as follows: modulators of AGP1-GFP expression in yeast TOR pathway, primary screen, cell-based, multiplex flow cytometry, S. cerevisiae (AID 1887;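 active means GFP signal above the screen-wide mean plus 3 SD, that is over about 124.5% of the solvent control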;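 further: AGP1-GFP fusion strain of S. cerevisiae within a five-strain barcoded multiplex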). The note with it: 3 h, at 10 µM, stronger effect = higher value.
The nature of assay [6]: inhibitors of CD8+ T cell-vesicle binding, pilot screen, LFA-1/ICAM-1 modulator project, MLPCN validation set, flow cytometry (AID 2523;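 active means response below a set limit, under 55% cells CD8-positive and vesicle-bound, and CD8 cells' 90th-percentile brightness under 279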;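 on vesicle binding response: mean PE anti-B7-1 fluorescence of CD8+ cells relative to row control; 100% = QL9-loaded vesicles with DMSO vehicle in the same plate row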). The following applies: 2C mouse CD8+ T cells, at 7 µM, stronger effect = lower value; double positive events: measured here: CD8+/vesicle+ event percentage.
The target in assay [7] is Integrin beta-1 (Homo sapiens) + Integrin alpha-4 (Homo sapiens) (UniProt P13612+P05556). Put plainly: inhibition of HUTS-21 binding to VLA-4, pilot screen, VLA-4 allosteric modulator project, U937 cells, HUTS-21 mAb, flow cytometry, validation set (AID 2674;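 active means inhibition above 50%, about 3 SD of the validation set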;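 further: antibody binding induced by the VLA-4 ligand LDV present at three times its Kd; 0% = LDV ligand with antibody and no compound and 100% = antibody without LDV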). The note with it: HUTS-21 LIBS mAb binding, at 6.7 µM, stronger effect = higher value, binding induced by LDV ligand.
Chain of Integrin beta-1 (Homo sapiens) + Integrin alpha-4 (Homo sapiens) (P05556 whole entry, looked up): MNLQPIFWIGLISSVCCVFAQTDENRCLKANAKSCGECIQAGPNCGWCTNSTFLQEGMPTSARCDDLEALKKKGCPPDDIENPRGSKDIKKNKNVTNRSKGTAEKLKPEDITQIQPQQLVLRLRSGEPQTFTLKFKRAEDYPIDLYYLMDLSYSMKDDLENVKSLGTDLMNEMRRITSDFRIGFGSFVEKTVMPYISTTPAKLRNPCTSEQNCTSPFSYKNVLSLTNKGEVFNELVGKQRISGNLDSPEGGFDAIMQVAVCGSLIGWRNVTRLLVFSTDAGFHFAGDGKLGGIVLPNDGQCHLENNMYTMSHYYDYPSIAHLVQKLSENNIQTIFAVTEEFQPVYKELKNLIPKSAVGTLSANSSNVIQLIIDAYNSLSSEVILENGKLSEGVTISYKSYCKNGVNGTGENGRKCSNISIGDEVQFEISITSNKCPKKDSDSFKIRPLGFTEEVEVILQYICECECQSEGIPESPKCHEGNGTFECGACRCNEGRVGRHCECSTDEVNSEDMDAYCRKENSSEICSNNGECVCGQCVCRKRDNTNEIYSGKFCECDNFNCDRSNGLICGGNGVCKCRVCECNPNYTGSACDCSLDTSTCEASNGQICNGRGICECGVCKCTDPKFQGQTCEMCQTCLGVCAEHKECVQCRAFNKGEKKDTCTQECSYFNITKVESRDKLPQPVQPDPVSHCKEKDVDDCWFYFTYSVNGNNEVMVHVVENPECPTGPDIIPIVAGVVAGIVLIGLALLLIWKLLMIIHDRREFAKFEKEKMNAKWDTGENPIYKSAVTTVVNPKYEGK
Chain of Integrin beta-1 (Homo sapiens) + Integrin alpha-4 (Homo sapiens) (P13612 whole entry, looked up): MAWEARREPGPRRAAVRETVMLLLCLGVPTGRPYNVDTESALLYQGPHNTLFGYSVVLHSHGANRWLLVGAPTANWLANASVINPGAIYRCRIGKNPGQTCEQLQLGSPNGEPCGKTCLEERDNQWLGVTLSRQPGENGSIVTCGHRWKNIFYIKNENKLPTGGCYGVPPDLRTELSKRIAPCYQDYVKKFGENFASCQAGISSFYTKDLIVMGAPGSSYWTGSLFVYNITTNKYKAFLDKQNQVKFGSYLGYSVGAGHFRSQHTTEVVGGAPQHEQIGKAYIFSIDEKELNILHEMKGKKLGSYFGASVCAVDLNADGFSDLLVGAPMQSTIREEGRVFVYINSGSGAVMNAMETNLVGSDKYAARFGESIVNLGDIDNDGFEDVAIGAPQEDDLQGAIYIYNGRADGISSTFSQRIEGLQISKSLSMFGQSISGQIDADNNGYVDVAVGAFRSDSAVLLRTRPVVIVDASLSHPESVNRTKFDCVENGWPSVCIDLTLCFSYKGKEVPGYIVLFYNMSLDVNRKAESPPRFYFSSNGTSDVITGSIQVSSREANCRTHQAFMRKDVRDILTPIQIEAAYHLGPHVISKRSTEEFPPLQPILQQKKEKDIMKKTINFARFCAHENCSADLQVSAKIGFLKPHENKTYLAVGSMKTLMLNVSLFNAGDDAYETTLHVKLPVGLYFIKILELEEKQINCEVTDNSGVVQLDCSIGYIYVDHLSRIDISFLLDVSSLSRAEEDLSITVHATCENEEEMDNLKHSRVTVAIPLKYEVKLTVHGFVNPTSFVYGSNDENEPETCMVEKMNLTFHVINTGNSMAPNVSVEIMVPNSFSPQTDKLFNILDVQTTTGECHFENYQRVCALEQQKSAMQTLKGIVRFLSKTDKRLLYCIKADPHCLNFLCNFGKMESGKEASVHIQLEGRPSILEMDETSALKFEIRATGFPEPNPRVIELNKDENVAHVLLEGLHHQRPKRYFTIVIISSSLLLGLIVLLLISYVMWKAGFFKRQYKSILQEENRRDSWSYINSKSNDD
Assay [8] is described as follows: superoxide lowering in aged yeast cells, pilot screen, validation compound set (AID 2706;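 active means superoxide response below 65% of plate, a cut near 3 SD across the whole screen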;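 further: yeast exposed to compound for one week at 30 degrees C before staining; 100% = mean of all compound wells on the same plate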). The note with it: S. cerevisiae aging, superoxide DHE fluorescence; at 10 µM; stronger effect = lower value.
For assay [9], the target named is Beta-adrenergic receptor kinase 1 (Homo sapiens) (UniProt P25098). Put plainly: GRK2 binders displacing RNA aptamer, biochemical, validation, human GRK2, bead flow cytometry (AID 488806;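 active means aptamer binding inhibition above 30%, about 3 SD of noise from non-fluorescent compounds; inactive means inhibition at or below 30%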). The following applies: bead-bound GRK2, FAM-aptamer displacement, at 10 µM, stronger effect = higher value.
Chain of Beta-adrenergic receptor kinase 1 (Homo sapiens) (P25098 whole entry, looked up): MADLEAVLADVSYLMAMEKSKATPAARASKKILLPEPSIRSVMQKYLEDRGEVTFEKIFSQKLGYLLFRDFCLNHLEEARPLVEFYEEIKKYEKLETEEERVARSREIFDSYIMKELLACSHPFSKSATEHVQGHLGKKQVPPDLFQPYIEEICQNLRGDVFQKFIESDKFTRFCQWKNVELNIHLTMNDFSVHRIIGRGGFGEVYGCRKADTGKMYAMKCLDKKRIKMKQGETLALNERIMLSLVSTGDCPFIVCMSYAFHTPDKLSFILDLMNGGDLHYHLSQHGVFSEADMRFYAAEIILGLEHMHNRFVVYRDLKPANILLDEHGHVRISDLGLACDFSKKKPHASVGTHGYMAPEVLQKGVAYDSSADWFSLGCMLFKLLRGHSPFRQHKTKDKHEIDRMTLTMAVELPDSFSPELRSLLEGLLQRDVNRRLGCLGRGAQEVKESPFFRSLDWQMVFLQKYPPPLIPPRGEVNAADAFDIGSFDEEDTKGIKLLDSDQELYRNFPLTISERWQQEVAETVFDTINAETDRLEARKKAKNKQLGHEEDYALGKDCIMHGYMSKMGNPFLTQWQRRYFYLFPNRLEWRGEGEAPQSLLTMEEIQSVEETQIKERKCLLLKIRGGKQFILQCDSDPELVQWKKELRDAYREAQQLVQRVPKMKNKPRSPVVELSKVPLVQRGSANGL
The target of assay [10] is Beta-2 adrenergic receptor (Homo sapiens) (UniProt P07550). Put plainly: beta2AR agonists driving receptor internalization, pilot screen, cell-based, FAP fluorogen, flow cytometry, validation set (AID 504459;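 active means percent response above 42, roughly 3 SD of non-fluorescent test compounds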;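 further: agonist-driven loss of surface beta2AR via internalization measured by FAP dye flow cytometry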). The following applies: Am2.2-beta2AR cells, FAP surface receptor flow cytometry; at 10 µM; stronger effect = higher value.
Chain of Beta-2 adrenergic receptor (Homo sapiens) (P07550 whole entry, looked up): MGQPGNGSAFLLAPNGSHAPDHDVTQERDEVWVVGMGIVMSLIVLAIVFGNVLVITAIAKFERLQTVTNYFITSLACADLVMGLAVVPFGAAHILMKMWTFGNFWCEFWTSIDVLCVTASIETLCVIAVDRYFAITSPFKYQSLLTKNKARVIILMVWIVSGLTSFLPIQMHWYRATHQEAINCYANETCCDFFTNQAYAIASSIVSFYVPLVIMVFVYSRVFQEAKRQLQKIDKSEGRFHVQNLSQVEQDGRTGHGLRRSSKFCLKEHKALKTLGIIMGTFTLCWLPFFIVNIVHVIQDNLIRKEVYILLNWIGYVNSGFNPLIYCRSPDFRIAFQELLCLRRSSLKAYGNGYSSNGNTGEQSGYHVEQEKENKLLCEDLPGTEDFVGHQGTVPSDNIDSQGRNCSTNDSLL
In assay [11] the target is AP-2 complex subunit beta (Homo sapiens) (UniProt P63010). Put plainly: inhibitors of arrestin peptide binding to AP2, pilot screen, biochemical, validation set, GST-AP2 beads, flow cytometry (AID 504541;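 active means inhibition above 54%, about 3 SD of non-fluorescent compounds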;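 further: AP2 carries R879A mutation and is captured from E. coli lysate; bead-bound FITC arrestin peptide fluorescence measuring arrestin peptide binding to AP2; 0% = DMSO wells and 100% = excess unlabeled arrestin peptide control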). The note with it: FITC arrestin peptide, at 10 µM, stronger effect = higher value, AP2 beta2 appendage fragment, R879A mutant.
Chain of AP-2 complex subunit beta (Homo sapiens) (P63010 whole entry, looked up, the tested form may be a part, one chain of several): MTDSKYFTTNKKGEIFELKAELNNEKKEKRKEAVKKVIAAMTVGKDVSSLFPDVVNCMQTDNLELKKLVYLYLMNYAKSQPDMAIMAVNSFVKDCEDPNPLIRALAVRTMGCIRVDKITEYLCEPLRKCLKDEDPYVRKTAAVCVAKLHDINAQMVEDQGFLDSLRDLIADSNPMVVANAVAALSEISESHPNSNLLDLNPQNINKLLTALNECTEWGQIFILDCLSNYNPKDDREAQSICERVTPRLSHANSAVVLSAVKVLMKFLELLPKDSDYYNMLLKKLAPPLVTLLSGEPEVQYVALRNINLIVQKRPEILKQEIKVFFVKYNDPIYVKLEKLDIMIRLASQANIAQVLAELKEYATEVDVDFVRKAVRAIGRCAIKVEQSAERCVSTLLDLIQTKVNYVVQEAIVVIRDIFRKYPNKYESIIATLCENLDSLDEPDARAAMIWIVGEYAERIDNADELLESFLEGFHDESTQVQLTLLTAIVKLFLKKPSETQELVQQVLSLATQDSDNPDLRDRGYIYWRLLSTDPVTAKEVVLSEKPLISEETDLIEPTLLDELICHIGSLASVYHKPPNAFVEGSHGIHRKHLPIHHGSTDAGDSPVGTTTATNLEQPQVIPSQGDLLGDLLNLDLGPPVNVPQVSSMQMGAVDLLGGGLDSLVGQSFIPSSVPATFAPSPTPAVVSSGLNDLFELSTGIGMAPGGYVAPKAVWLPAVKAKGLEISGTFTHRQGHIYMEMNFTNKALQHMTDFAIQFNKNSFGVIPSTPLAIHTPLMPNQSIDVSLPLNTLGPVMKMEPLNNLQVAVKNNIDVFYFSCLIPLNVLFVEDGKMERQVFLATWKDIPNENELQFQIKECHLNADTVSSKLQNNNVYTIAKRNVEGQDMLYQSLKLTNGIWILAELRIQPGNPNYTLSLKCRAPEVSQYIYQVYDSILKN
A short description of assay [12]: yeast V-ATPase proton transport modulators, S. cerevisiae, pHLuorin, HTS validation (AID 504600; in the data active means response above about 15%;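 further: plate controls were DMSO for no effect and reference compound for full effect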). The note with it: S. cerevisiae pHLuorin cytosolic pH, at 10 µM, stronger effect = higher value.
In assay [13] the test system is anti-desmoglein-3 scFv antibody binding to human DSG3. The assay can be described thus: inhibitors of anti-DSG3 scFv binding to DSG3, pilot screen, biochemical, validation compound set, bead-based, flow cytometry (AID 588368;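 active means binding below the plate cutoff, the plate median minus 3 SD, with a reading above zero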;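 further: signal is the median channel fluorescence of bead-bound GFP antibody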). The following applies: Protein G beads, DSG3-Fc, scFv-GFP binding, at 10 µM, stronger effect = lower value.
Assay [14] in a line: inhibitors of fungal efflux pumps CDR1, CDR2, MDR1, pilot screen, validation compound set, multiplex, phenotypic (AID 588506;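 active means efflux inhibition above 0.42, the validation set average plus 4 SD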;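 further: Nile Red retained in cells so higher fluorescence means more efflux inhibition; 0 = negative control wells and 1 = enniatin B 25 µM full block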). The note with it: S. cerevisiae pump-expressing triplex, Nile Red efflux flow cytometry; at 10 µM; stronger effect = higher value; the pumps come from Candida albicans.
Assay [15] has as its target ATP-binding cassette sub-family B member 6 (Homo sapiens) (UniProt Q9NP58). Put plainly: ABCB6 transporter inhibitors, pilot screen, K562-ABCB6 cells, flow cytometry, validation set (AID 588550;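 active means inhibition above the screen-wide mean plus 3 SD, about 51%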;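 further: 0% = DMSO wells and 100% = benzethonium chloride 70 µM positive control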). The note with it: K562-ABCB6 porphyrin accumulation, 1 h, at 10 µM, stronger effect = higher value.
Assay [16] is described as follows: promoters of myeloid differentiation in arrested cells, primary screen, cell-based, GFP/MAC1 double positive, flow cytometry, validation set (AID 588685;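 active means differentiation response of at least 50%, scaled between solvent and reference control, from cells with both markers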;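 further: compound exposure lasts four days before antibody staining and flow analysis; 0% = DMSO wells and 100% = 5 µM fulvestrant positive control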). The following applies: ER-HoxA9 marrow cells, stronger effect = higher value, normalized: vehicle 0, fulvestrant 100.

Chain of ATP-binding cassette sub-family B member 6 (Homo sapiens) (Q9NP58 whole entry, looked up): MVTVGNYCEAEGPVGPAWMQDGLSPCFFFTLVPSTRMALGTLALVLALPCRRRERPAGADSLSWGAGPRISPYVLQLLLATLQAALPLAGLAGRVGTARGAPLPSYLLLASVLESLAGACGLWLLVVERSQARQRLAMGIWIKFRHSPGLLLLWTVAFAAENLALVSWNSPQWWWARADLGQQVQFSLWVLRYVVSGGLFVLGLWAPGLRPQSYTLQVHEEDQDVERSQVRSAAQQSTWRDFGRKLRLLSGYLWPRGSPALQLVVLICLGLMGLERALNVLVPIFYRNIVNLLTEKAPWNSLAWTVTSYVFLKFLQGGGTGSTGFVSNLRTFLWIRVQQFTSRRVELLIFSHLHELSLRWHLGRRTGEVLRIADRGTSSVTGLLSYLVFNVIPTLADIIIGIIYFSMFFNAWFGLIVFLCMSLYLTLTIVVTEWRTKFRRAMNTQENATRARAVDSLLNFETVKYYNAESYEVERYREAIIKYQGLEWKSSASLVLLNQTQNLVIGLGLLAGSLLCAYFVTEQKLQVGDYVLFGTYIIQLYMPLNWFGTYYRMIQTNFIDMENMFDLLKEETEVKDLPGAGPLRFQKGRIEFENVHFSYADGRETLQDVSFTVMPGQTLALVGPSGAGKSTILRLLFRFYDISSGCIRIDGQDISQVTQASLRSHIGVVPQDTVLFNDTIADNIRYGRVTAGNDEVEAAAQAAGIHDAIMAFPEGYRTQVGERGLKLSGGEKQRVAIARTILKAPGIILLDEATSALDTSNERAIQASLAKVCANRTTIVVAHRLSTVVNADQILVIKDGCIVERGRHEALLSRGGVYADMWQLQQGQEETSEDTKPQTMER

In the case of `COC(=O)C1=C(C)N(C)C(=S)NC1c1ccc(Cl)cc1` (stereo not drawn), the percent of DMSO control GFP in [1] is 99.8% (inactive). Besides, the GFP response vs DMSO in assay [2] was 95.6% (inactive); in assay [4] it was 98% (inactive). Besides, the percent response of DMSO control in assay [3] is 98.6% (inactive). For the same molecule, the GFP response, % of DMSO in assay [5] is 88.8% (inactive). The double positive events in assay [6] came out at 63%. In [6], the vesicle binding response was 138% (inactive). For the same molecule, the results for the inhibition in [7], in assay [11] and in assay [15] were -2.43% (inactive), 0.15% (inactive) and 7% (inactive), respectively. Moreover, in [8], the superoxide response (% of plate) was 99.9% (inactive). The aptamer binding inhibition in [9] was 3% (inactive). In addition, the figures for the response in assay [10] and in assay [12] were -27.7% (inactive) and 0.83% (inactive), respectively. Also, the binding (% of control) in assay [13] was 97.9% (inactive). Besides, in assay [14], the efflux inhibition (fraction of control) was -0.04 (inactive). In addition, the differentiation response in assay [16] is -10.4% (inactive).
`Cc1cccc2c1CC(C)(C)N/C2=C\C(N)=O`: the percent of DMSO control GFP in assay [1] was 98.7% (inactive). Besides, the GFP response vs DMSO in assay [2] was 102% (inactive); in assay [4] it was 103% (inactive). In assay [3], the percent response of DMSO control was 91.8% (inactive). For the same molecule, the GFP response, % of DMSO in [5] was 104% (inactive). For the same molecule, the double positive events in assay [6] is 63.7%. Also, the vesicle binding response in [6] was 148% (inactive). The inhibition in [7] was -217% (inactive); in assay [11], 10.1% (inactive); in assay [15], -25% (inactive). In addition, the superoxide response (% of plate) in [8] was 99% (inactive). Besides, the aptamer binding inhibition in [9] was 0% (inactive). Also, the response is -10.2% (inactive) in assay [10] and -3.68% (inactive) in assay [12]. Moreover, the binding (% of control) in assay [13] is 113% (inactive). For the same molecule, in assay [14], the efflux inhibition (fraction of control) is 0.04 (inactive). Further, the differentiation response in assay [16] is -12.9% (inactive).
In the case of `COC(=O)C1=CN(Cc2cccs2)C=C(C(=O)OC)C1c1cccc(Cl)c1`, the percent of DMSO control GFP in [1] is 103% (inactive). Moreover, the GFP response vs DMSO is 107% (inactive) in assay [2] and 92.3% (inactive) in assay [4]. The percent response of DMSO control in [3] was 98.2% (inactive). In addition, the GFP response, % of DMSO in assay [5] was 97.2% (inactive). In assay [6], this molecule showed a double positive events of 61.5%. In addition, the vesicle binding response in assay [6] is 186% (inactive). Further, the inhibition in [7] was 14% (inactive); in assay [11], 2.7% (inactive); in assay [15] it was 6% (inactive). Further, the superoxide response (% of plate) in assay [8] is 103% (inactive). For the same molecule, in [9], the aptamer binding inhibition is 5% (inactive). Besides, the response was 9.92% (inactive) in [10] and -0.61% (inactive) in assay [12]. Also, the binding (% of control) in [13] is 99.5% (inactive). In addition, the efflux inhibition (fraction of control) in [14] was 0.26 (inactive). Further, the differentiation response in assay [16] was 6.49% (inactive).
In the case of `CCCNC(C)C(=O)Nc1ccccc1C` (stereo not drawn), the percent of DMSO control GFP in assay [1] was 100% (inactive). Besides, the figures for the GFP response vs DMSO in assay [2] and in [4] were 101% (inactive) and 92.6% (inactive), respectively. The percent response of DMSO control in assay [3] was 101% (inactive). Moreover, the GFP response, % of DMSO in assay [5] is 103% (inactive). This molecule came in with a double positive events in assay [6] of 60.4%. The vesicle binding response in [6] was 130% (inactive). In addition, the inhibition in assay [7] was -15.8% (inactive); in assay [11], -0.33% (inactive); in assay [15] it was -3% (inactive). In addition, the superoxide response (% of plate) in [8] is 96.4% (inactive). For the same molecule, in assay [9], the aptamer binding inhibition was 2% (inactive). The values for the response in assay [10] and in assay [12] were 2.61% (inactive) and 4.59% (inactive), respectively. For the same molecule, in assay [13], the binding (% of control) is 102% (inactive). Also, in assay [14], the efflux inhibition (fraction of control) is -0.16 (inactive). In addition, the differentiation response in assay [16] was -7.5% (inactive).

The values above are taken from PubChem BioAssay.
